Mito fusion yeast: inhibitors of mitochondrial division or activators of mitochondrial fusion. S. cerevisiae fusion-defective mutant growth rescue, CellTiterGlo 48 h. Potency, µM (highest dose often 46.1 µM), for inactives: at the top dose growth rescue (activation), hits mostly activators. 320,000 tested, 0.23% active; further: % of control where 0% means no effect; nearly all actives have a fitted effect of over 45% in size
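Read-out: ATP-based luminescence (CellTiterGlo, 10 min ambient) reporting growth of fusion-defective ts yeast after 48 hours at 37C on glycerol/ethanol YPEG medium in the presence of compound.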
VDR inhibitor: inhibitors of human vitamin D receptor; P11473; 400,000 tested, 0.93% active; Potency, µM, inactives show max response, negative = inhibition, most hits filed as inhibitors; AID 504847; VDR-SRC2-3 peptide fluorescence polarization, 2 h; further: on the % scale 0 is the no-effect control and ±100 the full control effect
Target sequence (P11473 whole entry, looked up): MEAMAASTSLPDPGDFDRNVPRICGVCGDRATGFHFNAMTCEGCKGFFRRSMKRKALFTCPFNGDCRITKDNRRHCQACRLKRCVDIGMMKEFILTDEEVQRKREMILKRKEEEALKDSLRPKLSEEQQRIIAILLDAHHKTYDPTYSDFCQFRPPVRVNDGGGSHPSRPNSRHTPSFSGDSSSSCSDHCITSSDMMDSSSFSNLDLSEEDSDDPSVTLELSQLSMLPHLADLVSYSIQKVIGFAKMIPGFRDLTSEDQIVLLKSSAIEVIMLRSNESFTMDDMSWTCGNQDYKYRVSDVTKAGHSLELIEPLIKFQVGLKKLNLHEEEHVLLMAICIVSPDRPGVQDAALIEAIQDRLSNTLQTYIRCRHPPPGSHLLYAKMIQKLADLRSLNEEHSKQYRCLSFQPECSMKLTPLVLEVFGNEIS
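Inhibition of the VDR/SRC2-3 peptide interaction is quantified by fluorescence polarization. Compounds (23 nl, pintool) incubate with the reagents for 2 hours at ambient room temperature.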
PKM2 act: PKM2 (human) enzyme activation; P14618; purified PKM2, Kinase-Glo ATP luminescence, activation; response scale: 0% is enzyme alone, no compound; Potency, µM (series often up to 57.5 µM), inactives show at the top dose activation, hits mostly activators; 260,000 tested, 0.34% active; AID 1631; further: on the % scale 0 is the no-effect control and ±100 the full control effect; nearly all actives have a fitted effect of over 55% in size
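Kinase-Glo luminescence reports ATP generated from ADP (0.1 mM) and PEP (0.5 mM) by purified hPK-M2 after 1 h at room temperature, pH 7.2 imidazole buffer; intermediate enzyme activity allows detecting inhibitors and activators.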
GLS inh: blocks human kidney-isoform glutaminase activity | O94925 | GLS enzymatic activity, qHTS titration | Potency, µM (top dose mostly 45.5 µM), for inactives: top-dose activity change, negative = inhibition, usual class: inhibitors | 410,000 tested, 0.21% active; further: on the % scale 0 is the no-effect control and ±100 the full control effect
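Human kidney-isoform GLS in 45 mM KH2PO4 pH 8.2, 0.02% Tween-20, with compound, started with 1mM L-Glutamine (added stock). Glutamate oxidase/HRP/Amplex red coupled fluorescence read at start and after 30 min at RT.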
KAT2A inh: inhibitors of human GCN5L2 histone acetyltransferase; Potency, µM (highest dose often 58.9 µM), without a hit: at the highest dose activity change, negative = inhibition, hits mostly inhibitors; GCN5L2 HAT assay, ThioGlo1 CoA-SH fluorescence; Q92830; 390,000 tested, 0.21% active; further: on the % scale 0 is the no-effect control and ±100 the full control effect
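qHTS, 1536-well. 20nM enzyme, pH 7.5 HEPES/EDTA/Tween-20 buffer; 15 min compound preinc., RT. Start: 75uM H3(1-25), 70uM AcCoA, 50uM ThioGlo1. Read Ex340/Em540 at t=0 (autofluorescence flag) and t=20 min.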
PLK1 PBD block: PLK1 (human) polo-box domain binding inhibition. P53350. Plk1 PBD binding of FITC phosphopeptide, fluorescence polarization. Potency, µM, for the others: max response, negative = inhibition, usual class: inhibitors. 360,000 tested, 2.8% active; further: series mostly up to about 57 µM; on the % scale 0 is the no-effect control and ±100 the full control effect; nearly all actives have a fitted effect of over 65% in size
* hit, by the source's call; ? = inconclusive; . = no result shown. Rows were chosen to be rich in hits. Some 3.4% of all compounds tested hit in one or more screens of this group. The call rests on the fitted dose curve; in most records, active means well fitted curve in the direction sought with a large enough effect; inconclusive means small, poorly fitted or top-dose-only effect, or another doubt; inactive means no such curve, though single readings can be large; an effect the other way counts as inactive or inconclusive. Potency means the concentration at half of the fitted maximal effect.

SMILES	Mito fusion yeast	VDR inhibitor	PKM2 act	GLS inh	KAT2A inh	PLK1 PBD block
COc1ccc(C2NC(c3ccc4c(c3)OCO4)=CC(c3ccccc3O)N2)cc1OC (stereo not given)	.	-21%	.	.	.	.
O=C(CN1C(=O)c2cccc3cccc1c23)NCc1cccnc1	-3%	2%	-2%	1%	32µM*	-9%
CC(=O)c1cccc(OCC(=O)N(C)CC(=O)Nc2ccc(F)cc2)c1	-4%	-26%	-1%	1%	-11%	30µM*
COc1cc(C(=O)NCCc2ccc(F)cc2)c([N+](=O)[O-])cc1OC	1%	2%	2%	5%	-2%	13µM*
COc1ccc(C2Nc3ccc(NC(=O)CO)cc3C(=O)N2Cc2cccc(Cl)c2)cc1COc1ccc(NC(C)=O)cc1 (stereo not given)	.	-8%	.	.	.	.
Nc1ccc(C(=O)Nc2ccc3c(O)cc(S(=O)(=O)O)cc3c2)cc1	.	-7%	.	6.3µM*	.	-11%
CCOc1ccc(Cl)cc1S(=O)(=O)n1nnc2ccccc21	3%	-6%	1%	33%	0%	27µM*
CC(C)CNC(=O)CN(C)S(=O)(=O)c1ccc(F)cc1	-14%	-6%	2%	0%	1%	-20%
Clc1ccccc1-c1nnc2sc(-c3ccncc3)nn12	1%	?	-2%	15%	-1%	27µM*
Cc1ccn2cc(CCNC(=O)COc3ccccc3)nc2c1	0%	?	-1%	-2%	2%	12µM*
Fc1ccc(-c2csc3ncnc(Cl)c23)cc1	-15%	?	1%	4%	-1%	21µM*
CC(=O)c1cccc(OCC(O)CN2CCN(S(=O)(=O)c3c(F)cccc3F)CC2)c1 (stereo not given)	23%	-26%	.	-2%	-3%	19µM*
CC(C)C(NC(=O)c1ccccc1)C(=O)OCC(=O)N1CCN(c2ccccc2)CC1 (stereo not given)	-5%	0%	.	14%	-8%	1%
CC(C)(C)c1ccc(C(=O)Nc2ccc(-c3nc4ccccc4o3)c(O)c2)cc1	.	-2%	.	-2%	-2%	.
O=C(CC1SC(=O)N(c2ccccc2)C1=O)Nc1ccc(Cl)cc1 (stereo not given)	0%	40µM*	10%	11µM*	-28%	11µM*
CSc1ccc(N/N=C(/C#N)S(=O)(=O)C(C)(C)C)cc1	0%	-10%	-2%	13%	-13%	21µM*
O=C(c1ccc(N2C(=O)C3C4CC(C(Br)C4Br)C3C2=O)cc1)N1CCCCC1 (stereo not given)	5%	-14%	-1%	0%	0.79µM*	-9%
CCN(CC)S(=O)(=O)c1cc(C(=O)Nc2cc(Cl)ccc2N2CCN(C)CC2)ccc1Cl	-14%	11%	6%	.	-13%	-2%
CCOc1ccc(N)c(SSc2cc(OCC)ccc2N)c1	-56%	10µM*	.	-14%	-11%	1.7µM*
Cc1ccc2nc3c(cc2c1)CN(Cc1ccco1)C(=NCC1CCCO1)S3 (stereo not given)	4%	?	?	19%	-14%	27µM*
O=C(CSc1nccn(-c2cccc(F)c2)c1=O)Nc1ccc(Cl)cc1F	-26%	89µM*	-5%	-9%	-10%	?
CN(CC(=O)Nc1ccc(F)c(F)c1F)C(=O)CN1C(=O)C2CCCCC2C1=O (stereo not given)	2%	13%	0%	1%	-3%	-4%
CC(=O)Nc1ccc(C(=O)CSc2nnc(-c3ccccc3)n2-c2ccccc2)cc1	.	4%	.	-1%	0%	.
CCOc1ccc(S(=O)(=O)NCc2cccs2)cc1C(C)C	22%	-8%	.	9%	-1%	-3%
COc1cc2c[n+](C)c3c4ccccc4ccc3c2cc1OC	.	-9%	.	12%	.	-8%
SMILES	Mito fusion yeast	VDR inhibitor	PKM2 act	GLS inh	KAT2A inh	PLK1 PBD block
Cc1cc(C)c2[nH]c(=O)c(C(c3nnnn3C(C)(C)C)N3CCN(C(=O)c4ccco4)CC3)cc2c1 (stereo not given)	0%	-31%	11µM*	-8%	-3%	-14%
CCCCCC1CC(CC/C(C)=N/NC(N)=O)C(=O)O1 (stereo not given)	-2%	-5%	0%	-9%	-3%	-1%
Cc1c(C)c2c(OCC(=O)NCC(=O)NCC(=O)O)cc3c(c2oc1=O)CCC(C)(C)O3	2%	?	.	?	-15%	12µM*
CC1=NN(Cc2ccccc2)C(=O)C1C(c1ccc(Cl)cc1)C(C#N)C#N (stereo not given)	-4%	40µM*	13%	4%	-8%	7.5µM*
Cc1ccccc1OCC(=O)NC(=S)Nc1ccc2c3c(cccc13)CC2	-1%	-25%	-4%	?	-3%	3µM*
O=[N+]([O-])c1ccc(S(=O)(=O)NCC(c2cccnc2)N2CCc3ccccc3C2)cc1 (stereo not given)	8%	-23%	.	-8%	3%	-6%
CN(C(=O)CC1C(=O)NCCN1Cc1ccccc1F)C1CCOCC1 (stereo not given)	-1%	3%	0%	2%	-2%	-6%
CCc1nc2c(OCc3ccc(F)cc3)cccn2c1N(C)C(=O)c1ccc(C)cc1	.	.	.	15%	.	-10%
O=C1c2ccccc2C(=O)N1CCCc1c[nH]c2ccc(Cl)cc12	18µM*	?	0%	7%	-7%	2%
Cc1cccc(N(C(=O)c2ccco2)C(C(=O)NC2CCCC2)c2ccco2)c1C (stereo not given)	3%	-3%	1%	8%	-5%	-9%
CCCCN(CC)C(=O)c1oc2ccc(S(=O)(=O)N3CCCC3)cc2c1C	?	?	.	21%	-9%	30µM*
COC(=O)CN=C1OC(=O)N2C(=O)C3=C4C(C[C@H]5C(=O)N(c6ccccc6)C(=O)[C@H]5[C@H]4[C@@]12Cc1ccccc1)[C@H]1C(=O)N(c2ccccc2)C(=O)[C@H]1[C@H]3C (stereo not given in full)	.	.	-1%	.	.	.
CCNC(=O)C(=O)N/N=C/c1cc([N+](=O)[O-])ccc1O	22µM*	7%	-4%	-6%	-13%	1%
Cc1ccc(CC2SC(N)=NC2=O)cc1 (stereo not given)	2%	-30%	9%	1%	15%	-5%
COc1cc(OC)cc(C(=O)Nc2cc3c(cc2N2CCCCC2)n(C)c(=O)n3C)c1	.	5%	.	0%	-4%	.
CCOC(=O)C1CCN(C(=O)Cn2nc(C)n3c(cc4c(OC)cccc43)c2=O)CC1	.	-6%	.	-17%	-7%	.
COc1ccc(C(=O)NNC(=O)C2CCCO2)cc1 (stereo not given)	-5%	?	-5%	66%	-3%	27µM*
CCC1Sc2ccc(S(=O)(=O)CCC(=O)Nc3cccc(Br)c3)cc2NC1=O (stereo not given)	13%	-28%	.	0%	-5%	12µM*
NC(=O)c1cc2c3ccccc3ccn2c1-c1ccccc1	-15%	?	5%	12%	-3%	?
O=C(Nc1ccccc1Cl)C(Cl)C(=O)c1ccccc1 (stereo not given)	5%	-11%	4%	?	-4%	1.7µM*
